{
  "source": "PubChem BioAssay AID1851",
  "about": "(National Center for Advancing Translational Sciences (NCATS), 2009)",
  "note": "Screen size: about 16,000 compounds; about 4,000 (25%) were called active. About 26% were inconclusive and are not listed. The call rests on the fitted dose curve; in most records, active means well fitted curve in the direction sought with a large enough effect; inconclusive means small, poorly fitted or top-dose-only effect, or effect the other way; inactive means no such curve, though single readings can be large or run the other way. Not all results are given here. On the % scale 0 is the no-effect control and ±100 the full control effect.",
  "data": [
    {"molecular_target": "Cytochrome P450 2C9 (Homo sapiens) (UniProt P11712)", "sequence (P11712 whole entry, looked up)": "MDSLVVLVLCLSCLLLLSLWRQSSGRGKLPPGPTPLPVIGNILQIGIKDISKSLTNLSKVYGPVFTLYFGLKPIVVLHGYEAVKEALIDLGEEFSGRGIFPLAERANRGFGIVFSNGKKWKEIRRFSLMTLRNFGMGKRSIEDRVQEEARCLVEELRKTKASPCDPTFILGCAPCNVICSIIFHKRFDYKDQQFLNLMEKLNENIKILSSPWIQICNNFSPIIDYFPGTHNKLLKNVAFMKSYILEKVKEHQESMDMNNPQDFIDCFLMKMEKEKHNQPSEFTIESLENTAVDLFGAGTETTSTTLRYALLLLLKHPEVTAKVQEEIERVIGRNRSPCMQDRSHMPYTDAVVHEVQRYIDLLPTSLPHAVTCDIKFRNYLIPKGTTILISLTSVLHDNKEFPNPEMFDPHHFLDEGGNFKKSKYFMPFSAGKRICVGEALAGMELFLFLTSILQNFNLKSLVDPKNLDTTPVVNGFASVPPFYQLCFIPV", "experiment": "Cytochrome panel assay with activity outcomes", "conditions": "recombinant CYP, pro-luciferin dealkylation, luminescence, p450-cyp2c9; series mostly up to 57.1 µM; activity, negative = inhibition: at the top concentration", "values": [
      {"smiles": "Cc1cc(N2CCOCC2)ccc1/C=C1\\SC(=O)N(C(C)C)C1=O", "AC50": "31.6 µM (active)"},
      {"smiles": "CCCSc1nc(NCc2ccco2)c2c3c(sc2n1)COC(C)(C)C3", "AC50": "6.31 µM (active)"},
      {"smiles": "CC(=O)OC[C@@H]1O[C@@H](O/N=C2/C[C@@H](O)[C@@H](O)[C@@H]3[C@H]4C(=O)N(c5ccc(F)cc5F)C(=O)[C@@H]4CC[C@H]23)[C@H](OC(C)=O)[C@H](OC(C)=O)[C@@H]1OC(C)=O", "activity, negative = inhibition": "29.1% [at 11.4 µM] (inactive)"},
      {"smiles": "Cc1ccc(N=CC2=C(O)CC(c3ccco3)CC2=O)cc1", "note": "(centres undefined)", "AC50": "8.91 µM (active)"},
      {"smiles": "Cn1c(=O)cc(SCC(=O)NCCCN2CCOCC2)c2ccc(Cl)cc21", "activity, negative = inhibition": "-20.1% (inactive)"},
      {"smiles": "Cc1cc(F)ccc1S(=O)(=O)Nc1ccccc1C(=O)Nc1ccccc1N1CCOCC1", "AC50": "0.447 µM (active)"},
      {"smiles": "C[C@@]12C(=O)OC(=O)[C@@]1(C)[C@@H]1CC[C@@H]2O1", "activity, negative = inhibition": "8.97% (inactive)"},
      {"smiles": "CCC(C)c1ccc(Nc2ncccc2C#N)cc1", "note": "(centres undefined)", "AC50": "17.8 µM (active)"},
      {"smiles": "CC(C)Cn1c(=O)n(C)c(=O)c2[nH]cnc21", "activity, negative = inhibition": "8.76% (inactive)"},
      {"smiles": "CS(=O)(=O)c1ccccc1COC(=O)Nc1ccc(Cl)cc1", "activity, negative = inhibition": "-21.7% (inactive)"},
      {"smiles": "Cc1ccc(C2C3=C(CCCC3=O)Nc3nc(SCC(=O)NCc4ccco4)[nH]c(=O)c32)cc1", "note": "(centres undefined)", "AC50": "5.01 µM (active)"},
      {"smiles": "O=S(=O)(c1ccc(F)cc1)N1CCCC(CO)C1", "note": "(centres undefined)", "activity, negative = inhibition": "-17.2% (inactive)"},
      {"smiles": "CC(=O)Nc1ccc2c(c1)OCCOCCOc1cc(NC(C)=O)ccc1OCCOCCOCCO2", "activity, negative = inhibition": "-15% (inactive)"},
      {"smiles": "COC(=O)c1cc(OC)c(OC)cc1NC(=S)N1CCN(C)CC1", "activity, negative = inhibition": "22.1% (inactive)"},
      {"smiles": "O[C@@H](c1cc([C@@]23C[C@H]4CC[C@@H]2C[C@H](C4)C3)nc2c(Cl)cc(Cl)cc12)[C@@H]1CCCCN1", "activity, negative = inhibition": "-4.65% [at 11.4 µM] (inactive)"},
      {"smiles": "O=C(CCc1ccc(S(=O)(=O)NC2CCCCC2)cc1)N(Cc1ccccc1)Cc1ccccc1", "AC50": "1 µM (active)"},
      {"smiles": "CC(=O)NCCNc1ncnc2ccc(-c3ccc(C(=O)N(C)C)cc3)cc12", "activity, negative = inhibition": "3.47% [at 2.29 µM] (inactive)"},
      {"smiles": "CSC1=N/C(=C\\c2ccc3c(c2)OCO3)C(=O)S1", "activity, negative = inhibition": "-17.8% (inactive)"},
      {"smiles": "CCC/C=C(\\CCC)C(NS(=O)(=O)c1cccc2cccnc12)c1ccc(C(=O)OC)cc1", "note": "(centres undefined)", "AC50": "1.58 µM (active)"},
      {"smiles": "O=C(Nc1cccc(F)c1)N1CCCC2(CCN(C(=O)c3cc(C(F)(F)F)cc(C(F)(F)F)c3)CC2)C1", "AC50": "inactive"},
      {"smiles": "C[n+]1cc(-c2ccccc2)n2c1CCCCC2", "activity, negative = inhibition": "18.1% (inactive)"},
      {"smiles": "OCCNc1ncnc2c1ncn2[C@@H]1O[C@@H](CO)[C@H](O)[C@@H]1O", "activity, negative = inhibition": "8.16% [at 11.4 µM] (inactive)"},
      {"smiles": "CNC(=O)c1sc(-c2cccnc2)nc1C", "activity, negative = inhibition": "-12.4% (inactive)"},
      {"smiles": "O=C1CCCC=C1[C@@H](O)CCOC(c1ccccc1)(c1ccccc1)c1ccccc1", "AC50": "0.794 µM (active)"},
      {"smiles": "COc1ccc(C(=O)Nc2ccc(C(=O)OCC(=O)c3ccccc3)cc2)cc1", "activity, negative = inhibition": "-0.58% (inactive)"},
      {"smiles": "CN(C)Cc1ccc(C(C)(C)C)cc1-c1cc(C(C)(C)C)ccc1CN(C)C", "activity, negative = inhibition": "4.33% [at 11.4 µM] (inactive)"},
      {"smiles": "O=c1cnc2cnc(Nc3ccccc3)nc2n1C[C@H]1CCCO1", "activity, negative = inhibition": "-25.1% (inactive)"},
      {"smiles": "O=C(Nc1ccccc1)N(Cc1ccccc1)CC(O)C(F)(F)F", "note": "(centres undefined)", "AC50": "12.6 µM (active)"},
      {"smiles": "CC(C)(C)c1cc2cccnc2n1Cc1cccc(F)c1", "AC50": "inactive"},
      {"smiles": "Cc1cnc(CNc2nc(-c3ccc(C(=O)N(C)C)cc3)nc3ccccc23)cn1", "activity, negative = inhibition": "6.85% [at 2.29 µM] (inactive)"},
      {"smiles": "Nc1nc(N)c(CCCCc2ccccc2)c(N)n1", "activity, negative = inhibition": "5.71% [at 11.4 µM] (inactive)"},
      {"smiles": "Cn1cccc1C(=O)N1CCC2(CC1)CCN(c1ncccn1)CC2", "activity, negative = inhibition": "5.06% (inactive)"},
      {"smiles": "O=C(CSc1nc2ccccc2o1)Nc1ccccc1N1CCCCCC1", "AC50": "12.6 µM (active)"},
      {"smiles": "Cc1ccc(NC(=S)/C(=C(\\[O-])c2ccc(C)c([N+](=O)[O-])c2)[n+]2ccccc2)cc1C", "activity, negative = inhibition": "-13.7% (inactive)"},
      {"smiles": "Cc1ccc(-c2cc(C(=O)NN=C3CCCC3)c3ccccc3n2)cc1", "AC50": "12.6 µM (active)"},
      {"smiles": "CC(=O)OC[C@H]1O[C@@H](O/N=C\\[C@@H](C)[C@H](OCc2ccccc2)C(C)C)[C@H](OC(C)=O)[C@@H](OC(C)=O)[C@H]1OC(C)=O", "activity, negative = inhibition": "1.31% [at 11.4 µM] (inactive)"},
      {"smiles": "O=C(O)C[C@@H](C(=O)O)C1c2ccccc2-c2ccccc21", "activity, negative = inhibition": "-12.1% [at 11.4 µM] (inactive)"},
      {"smiles": "COc1ccc(CCC(C)NC2C3CC4CC(C3)CC2C4)cc1", "note": "(centres undefined)", "activity, negative = inhibition": "-9.44% (inactive)"},
      {"smiles": "CN1C(C(=O)Nc2ccccn2)=C(O)c2ccccc2S1(=O)=O", "AC50": "3.98 µM (active)"},
      {"smiles": "Cc1ccc(Oc2ccccc2/C=C2\\SC(=O)N(C)C2=O)cc1", "AC50": "10 µM (active)"},
      {"smiles": "Cc1ccc(OCC(=O)NNC(=O)CCC(=O)Nc2ccc(C)cc2C)cc1", "activity, negative = inhibition": "33.9% (inactive)"},
      {"smiles": "O=C(c1cc(O)c(O)c([N+](=O)[O-])c1)c1ccccc1F", "AC50": "1.26 µM (active)"},
      {"smiles": "Cc1noc(C)c1C(=O)N1CCC2(CCCN(C(=O)Nc3ccccc3)C2)CC1", "activity, negative = inhibition": "3.13% (inactive)"},
      {"smiles": "CCOC(=O)c1c(-c2ccccc2)cn2ccccc12", "AC50": "3.55 µM (active)"},
      {"smiles": "COc1cc(/C=N/Nc2snc(SC)c2C#N)cc(OC)c1OC", "AC50": "4.47 µM (active)"},
      {"smiles": "C[C@@H](C(=O)O)[C@H]1C[C@]1(C)[C@H](NC(=O)OCc1ccccc1)c1ccccc1", "AC50": "15.8 µM (active)"},
      {"smiles": "Cc1ccc(C(=O)NNC(=O)CSc2nnc(-c3ccncc3)n2-c2ccc(C)cc2)cc1", "AC50": "5.01 µM (active)"},
      {"smiles": "CC1=C(C(=O)OCc2ccccc2)C(c2ccc3ccccc3c2)NC(=O)N1CCCCCC(=O)O", "note": "(centres undefined)", "AC50": "7.94 µM (active)"},
      {"smiles": "COc1cc(/C=C(\\C#N)C(=O)c2ccc(O)c(O)c2)cc(I)c1O", "AC50": "0.501 µM (active)"},
      {"smiles": "COC(=O)c1ccc(/C=N\\NC(=O)c2ccc(C)cc2Cl)cc1", "AC50": "8.91 µM (active)"},
      {"smiles": "CC1CCOC2(O1)C(=O)N(CN1CCN(c3ccccc3F)CC1)c1ccccc12", "note": "(centres undefined)", "activity, negative = inhibition": "24.7% (inactive)"},
      {"smiles": "COC(=O)c1sccc1NC(=O)c1cc(-c2cc(C)ccc2C)nc2ccccc12", "activity, negative = inhibition": "-53% (inactive)"},
      {"smiles": "CN1CCN(c2ccc([N+](=O)[O-])cc2S(=O)(=O)N2CCOCC2)CC1", "AC50": "inactive"},
      {"smiles": "N/C(CC/C(N)=N/O)=N\\O", "activity, negative = inhibition": "-8.92% [at 11.4 µM] (inactive)"},
      {"smiles": "CN(C)C(=O)c1ccc(-c2ccc3ncnc(Nc4ccccc4)c3c2)cc1", "activity, negative = inhibition": "15.4% [at 2.29 µM] (inactive)"},
      {"smiles": "O=C(O)c1cc2ccccc2c(S(=O)(=O)O)c1O", "activity, negative = inhibition": "10.7% [at 11.4 µM] (inactive)"},
      {"smiles": "COc1cccc2c(=O)c(C(=O)NCc3cccs3)c[nH]c12", "AC50": "6.31 µM (active)"},
      {"smiles": "CN1CCN(c2ncc3nc(-c4ccc(Cl)cc4)c(=O)n(Cc4cccs4)c3n2)CC1", "activity, negative = inhibition": "-12.8% (inactive)"},
      {"smiles": "CN(C)C(=O)c1ccc(-c2nc(NCc3cccnc3)c3ccccc3n2)cc1", "activity, negative = inhibition": "8.86% [at 2.29 µM] (inactive)"}
    ]}
  ]
}
